The source of these data is publication PMC7862700, “An all-to-all approach to the identification of sequence-specific readers for epigenetic DNA modifications on cytosine”.

Holding throughout (test): DAPPL (digital affinity profiling via proximity ligation, sequencing); 10 mM Tris-HCl pH 7.5, 50 mM NaCl, 1 mM DTT, 4% glycerol, room temperature, 30 min; GST-TFs on glutathione beads, 16-mer random dsDNA library, 0.1% formaldehyde crosslink after washing; high values mean tight binding
Common to all, as to settings: protein: recombinant; tags: N-terminal GST; dsDNA, one strand shown

Assay [1] has as its target T1, FEV (Homo sapiens, UniProt Q99581 1-238).
T1 sequence: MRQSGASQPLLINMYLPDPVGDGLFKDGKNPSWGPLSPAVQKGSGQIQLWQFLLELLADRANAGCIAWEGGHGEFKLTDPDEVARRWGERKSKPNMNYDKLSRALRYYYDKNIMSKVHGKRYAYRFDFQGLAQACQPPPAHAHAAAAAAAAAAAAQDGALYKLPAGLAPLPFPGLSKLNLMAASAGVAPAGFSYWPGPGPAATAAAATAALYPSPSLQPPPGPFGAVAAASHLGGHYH
Put shortly: (§1)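 Beads coated with glutathione captured GST-fused human transcription factors that had been expressed in yeast, and the factors were then given DNA barcodes and pooled with a tag-only sample. The pools were incubated with 200 nmole of a random double-stranded 16-mer DNA library in Tris/NaCl/DTT/glycerol buffer for 30 min at room temperature, washed, crosslinked with 0.1% formaldehyde and proximity-ligated with BsaI/T4 ligase at 37 °C for 1 h. PCR amplification and Illumina NextSeq500 sequencing came last. Binding signal is each hexamer's read frequency for a factor divided by its frequency for the tag-only sample.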

The target of assay [2] is ETV5 (Homo sapiens, UniProt P41161 1-510). The gist of the method: as §1
ETV5, sequence (P41161 whole entry): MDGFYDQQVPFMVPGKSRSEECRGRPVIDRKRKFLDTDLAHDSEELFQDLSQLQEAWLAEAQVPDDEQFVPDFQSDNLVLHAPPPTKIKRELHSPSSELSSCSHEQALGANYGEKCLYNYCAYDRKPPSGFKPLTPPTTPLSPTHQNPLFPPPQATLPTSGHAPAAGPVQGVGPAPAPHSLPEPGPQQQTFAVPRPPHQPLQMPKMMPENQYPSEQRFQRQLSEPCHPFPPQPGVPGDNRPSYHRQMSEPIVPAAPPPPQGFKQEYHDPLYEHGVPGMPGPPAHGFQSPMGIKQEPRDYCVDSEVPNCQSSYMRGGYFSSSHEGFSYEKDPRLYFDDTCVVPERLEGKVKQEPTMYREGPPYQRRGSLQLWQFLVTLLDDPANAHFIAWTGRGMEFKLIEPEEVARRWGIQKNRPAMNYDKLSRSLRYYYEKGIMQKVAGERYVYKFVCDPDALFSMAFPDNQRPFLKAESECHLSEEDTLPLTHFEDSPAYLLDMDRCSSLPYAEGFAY
Assay [3] concerns the target T2, SPIC (Homo sapiens, UniProt Q8N5J4 1-248).
T2 sequence: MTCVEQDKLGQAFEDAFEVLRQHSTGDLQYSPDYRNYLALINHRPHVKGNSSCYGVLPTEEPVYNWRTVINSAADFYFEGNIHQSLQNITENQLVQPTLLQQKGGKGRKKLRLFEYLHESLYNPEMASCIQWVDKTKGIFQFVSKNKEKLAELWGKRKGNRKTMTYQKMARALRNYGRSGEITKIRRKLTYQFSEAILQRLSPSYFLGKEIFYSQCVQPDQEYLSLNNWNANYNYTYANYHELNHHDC
Put shortly: as §1

Assay [4] concerns the target ELF4 (Homo sapiens, UniProt Q99607 1-663). The gist of the method:
as §1

Assay [5] concerns the target T3, ELK4 (Homo sapiens, UniProt P28324-2 1-405).
T3 sequence: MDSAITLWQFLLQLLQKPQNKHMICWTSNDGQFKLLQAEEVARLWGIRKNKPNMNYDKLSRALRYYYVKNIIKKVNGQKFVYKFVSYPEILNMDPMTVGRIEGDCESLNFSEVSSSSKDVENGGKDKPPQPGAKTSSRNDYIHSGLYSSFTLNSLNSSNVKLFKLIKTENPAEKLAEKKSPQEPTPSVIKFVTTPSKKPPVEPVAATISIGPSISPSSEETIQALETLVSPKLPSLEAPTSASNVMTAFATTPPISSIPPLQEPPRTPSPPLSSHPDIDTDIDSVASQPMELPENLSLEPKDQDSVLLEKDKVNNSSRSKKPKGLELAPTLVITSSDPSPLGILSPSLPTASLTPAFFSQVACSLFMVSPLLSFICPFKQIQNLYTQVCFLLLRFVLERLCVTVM
The gist of the method:
as §1

Assay [6] deals with T4, ELF3 (Homo sapiens, UniProt P78545 1-371).
T4 sequence: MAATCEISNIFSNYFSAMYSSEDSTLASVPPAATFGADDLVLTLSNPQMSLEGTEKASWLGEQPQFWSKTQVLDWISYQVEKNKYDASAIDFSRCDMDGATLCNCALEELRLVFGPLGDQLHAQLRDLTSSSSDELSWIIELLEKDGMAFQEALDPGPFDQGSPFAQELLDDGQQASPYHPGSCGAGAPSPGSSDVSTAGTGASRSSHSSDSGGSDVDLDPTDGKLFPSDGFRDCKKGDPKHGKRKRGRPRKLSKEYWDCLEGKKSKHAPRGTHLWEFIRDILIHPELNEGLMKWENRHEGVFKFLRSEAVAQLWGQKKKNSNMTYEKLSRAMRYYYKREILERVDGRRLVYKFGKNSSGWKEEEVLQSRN
Put shortly:
as §1

For assay [7], the target named is ETV1 (Homo sapiens, UniProt P50549 1-477). The gist of the method:
as §1

Assay [8] has as its target T5, ETV2 (Homo sapiens, UniProt O00321 1-342).
T5 sequence: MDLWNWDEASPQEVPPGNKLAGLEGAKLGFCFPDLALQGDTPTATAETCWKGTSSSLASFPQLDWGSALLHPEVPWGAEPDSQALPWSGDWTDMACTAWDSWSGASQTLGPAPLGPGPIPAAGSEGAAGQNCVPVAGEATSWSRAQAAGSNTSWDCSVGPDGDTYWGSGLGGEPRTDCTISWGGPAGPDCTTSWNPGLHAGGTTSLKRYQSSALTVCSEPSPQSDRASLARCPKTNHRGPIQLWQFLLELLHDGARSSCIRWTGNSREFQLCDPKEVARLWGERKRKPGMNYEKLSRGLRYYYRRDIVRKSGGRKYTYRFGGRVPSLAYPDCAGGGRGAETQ
Put shortly: as §1

Assay [9] has as its target CRX (Homo sapiens, UniProt O43186 1-299). Put shortly: as §1

CRX, sequence (O43186 whole entry): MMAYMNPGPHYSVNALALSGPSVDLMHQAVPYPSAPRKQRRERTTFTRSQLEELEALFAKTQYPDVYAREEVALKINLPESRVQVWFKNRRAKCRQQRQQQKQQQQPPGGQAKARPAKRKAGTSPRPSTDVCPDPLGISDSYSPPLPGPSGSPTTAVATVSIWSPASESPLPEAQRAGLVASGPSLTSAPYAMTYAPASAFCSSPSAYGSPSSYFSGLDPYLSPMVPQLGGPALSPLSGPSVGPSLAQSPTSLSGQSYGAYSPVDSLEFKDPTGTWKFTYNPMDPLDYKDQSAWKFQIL
ELF4, sequence (Q99607 whole entry): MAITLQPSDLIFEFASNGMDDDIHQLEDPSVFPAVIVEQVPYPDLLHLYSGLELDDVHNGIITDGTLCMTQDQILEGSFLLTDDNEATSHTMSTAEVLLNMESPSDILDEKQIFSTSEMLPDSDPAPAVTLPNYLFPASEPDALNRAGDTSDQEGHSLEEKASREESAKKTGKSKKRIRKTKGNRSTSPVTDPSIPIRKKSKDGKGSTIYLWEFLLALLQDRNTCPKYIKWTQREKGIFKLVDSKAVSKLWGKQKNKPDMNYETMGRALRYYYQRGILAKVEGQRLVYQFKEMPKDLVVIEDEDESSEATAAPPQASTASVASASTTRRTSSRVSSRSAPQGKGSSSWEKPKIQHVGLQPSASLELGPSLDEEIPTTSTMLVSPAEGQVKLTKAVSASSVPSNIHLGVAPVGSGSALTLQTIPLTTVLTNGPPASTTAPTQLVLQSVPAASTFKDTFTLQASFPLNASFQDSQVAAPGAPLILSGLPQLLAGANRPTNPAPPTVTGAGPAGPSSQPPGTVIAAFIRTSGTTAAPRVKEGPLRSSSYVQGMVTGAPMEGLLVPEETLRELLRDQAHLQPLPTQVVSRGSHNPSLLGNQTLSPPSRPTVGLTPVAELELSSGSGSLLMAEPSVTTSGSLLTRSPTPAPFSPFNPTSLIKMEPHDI
ETV1, sequence (P50549 whole entry): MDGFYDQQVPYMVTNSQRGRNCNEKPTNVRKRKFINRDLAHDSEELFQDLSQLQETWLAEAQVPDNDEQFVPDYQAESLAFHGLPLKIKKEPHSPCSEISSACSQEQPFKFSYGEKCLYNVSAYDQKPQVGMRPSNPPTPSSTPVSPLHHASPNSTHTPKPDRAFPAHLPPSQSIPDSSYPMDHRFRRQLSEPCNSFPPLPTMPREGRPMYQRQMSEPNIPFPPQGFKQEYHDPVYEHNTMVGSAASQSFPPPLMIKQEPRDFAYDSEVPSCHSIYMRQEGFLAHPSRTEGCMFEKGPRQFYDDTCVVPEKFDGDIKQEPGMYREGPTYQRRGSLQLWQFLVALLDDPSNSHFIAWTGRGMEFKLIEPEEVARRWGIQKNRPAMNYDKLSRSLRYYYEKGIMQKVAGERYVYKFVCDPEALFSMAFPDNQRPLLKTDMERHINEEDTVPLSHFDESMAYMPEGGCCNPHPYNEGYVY

Take GTTACA: the binding signal in assay [1] was 1.18 fold enrichment (6-mer frequency, TF over GST control); in assay [2], 1.16 fold enrichment (6-mer frequency, TF over GST control); in assay [3], 1.14 fold enrichment (6-mer frequency, TF over GST control); in assay [4], 1.11 fold enrichment (6-mer frequency, TF over GST control); in [5], 1.26 fold enrichment (6-mer frequency, TF over GST control); in assay [6], 1.15 fold enrichment (6-mer frequency, TF over GST control). The binding signal in assay [7] is 1.11 fold enrichment (6-mer frequency, TF over GST control).

Take GCCAAT: the binding signal in [1] is 1.03 fold enrichment (6-mer frequency, TF over GST control); in assay [2], 1.09 fold enrichment (6-mer frequency, TF over GST control); in assay [3] it was 1.05 fold enrichment (6-mer frequency, TF over GST control); in [4], 1.12 fold enrichment (6-mer frequency, TF over GST control); in assay [5], 1.01 fold enrichment (6-mer frequency, TF over GST control); in [6] it was 1.2 fold enrichment (6-mer frequency, TF over GST control). Also, the binding signal in [7] is 1.13 fold enrichment (6-mer frequency, TF over GST control).

Take TCAACG: the binding signal in assay [1] is 1.06 fold enrichment (6-mer frequency, TF over GST control); in assay [2] it was 1.12 fold enrichment (6-mer frequency, TF over GST control); in assay [3] it was 1.1 fold enrichment (6-mer frequency, TF over GST control); in assay [4], 1.11 fold enrichment (6-mer frequency, TF over GST control); in assay [5], 1.09 fold enrichment (6-mer frequency, TF over GST control); in assay [8], 1.18 fold enrichment (6-mer frequency, TF over GST control). For the same sequence, the binding signal in assay [9] is 1.1 fold enrichment (6-mer frequency, TF over GST control); in assay [7] it was 1.15 fold enrichment (6-mer frequency, TF over GST control).

Take TTGGGT: the binding signal in assay [1] is 1.07 fold enrichment (6-mer frequency, TF over GST control); in assay [2], 1.04 fold enrichment (6-mer frequency, TF over GST control); in assay [3], 1.07 fold enrichment (6-mer frequency, TF over GST control); in [4], 1.08 fold enrichment (6-mer frequency, TF over GST control); in [5], 1.09 fold enrichment (6-mer frequency, TF over GST control); in assay [6] it was 1.14 fold enrichment (6-mer frequency, TF over GST control). The binding signal in assay [9] was 1.07 fold enrichment (6-mer frequency, TF over GST control); in assay [7], 1.06 fold enrichment (6-mer frequency, TF over GST control).

Turning to ATATGA, the binding signal was 1.03 fold enrichment (6-mer frequency, TF over GST control) in [1]; 1.11 fold enrichment (6-mer frequency, TF over GST control) in assay [2]; 1.16 fold enrichment (6-mer frequency, TF over GST control) in assay [3]; 1.1 fold enrichment (6-mer frequency, TF over GST control) in assay [4]; 1.19 fold enrichment (6-mer frequency, TF over GST control) in [5]; 1.1 fold enrichment (6-mer frequency, TF over GST control) in assay [6]. For the same sequence, the binding signal in [9] was 1.02 fold enrichment (6-mer frequency, TF over GST control); in assay [7], 1.05 fold enrichment (6-mer frequency, TF over GST control).

Regarding GTCCAC, the binding signal in assay [1] is 1.08 fold enrichment (6-mer frequency, TF over GST control); in assay [2], 1.07 fold enrichment (6-mer frequency, TF over GST control); in assay [3], 1.05 fold enrichment (6-mer frequency, TF over GST control); in assay [4] it was 1.06 fold enrichment (6-mer frequency, TF over GST control); in assay [5], 1.07 fold enrichment (6-mer frequency, TF over GST control); in assay [8], 1.14 fold enrichment (6-mer frequency, TF over GST control).

As to ACGCAC, the binding signal was 1.05 fold enrichment (6-mer frequency, TF over GST control) in assay [1]; 1.09 fold enrichment (6-mer frequency, TF over GST control) in assay [2]; 1.01 fold enrichment (6-mer frequency, TF over GST control) in [3]; 1.05 fold enrichment (6-mer frequency, TF over GST control) in [4]; 1.06 fold enrichment (6-mer frequency, TF over GST control) in assay [5]; 1.22 fold enrichment (6-mer frequency, TF over GST control) in [8]. Moreover, in assay [7], the binding signal was 1.1 fold enrichment (6-mer frequency, TF over GST control).

Turning to GGGCTC, the binding signal in assay [1] was 1.15 fold enrichment (6-mer frequency, TF over GST control); in assay [2], 1.18 fold enrichment (6-mer frequency, TF over GST control); in assay [3], 1.19 fold enrichment (6-mer frequency, TF over GST control); in assay [4], 1.26 fold enrichment (6-mer frequency, TF over GST control); in assay [5] it was 1.09 fold enrichment (6-mer frequency, TF over GST control); in [6], 1.19 fold enrichment (6-mer frequency, TF over GST control). Further, in assay [7], the binding signal was 1.29 fold enrichment (6-mer frequency, TF over GST control).

On to TGCTTG, for which the binding signal is 1.09 fold enrichment (6-mer frequency, TF over GST control) in assay [1]; 1.2 fold enrichment (6-mer frequency, TF over GST control) in [2]; 1.31 fold enrichment (6-mer frequency, TF over GST control) in [3]; 1.12 fold enrichment (6-mer frequency, TF over GST control) in assay [4]; 1.4 fold enrichment (6-mer frequency, TF over GST control) in assay [5]; 1.26 fold enrichment (6-mer frequency, TF over GST control) in assay [8]. Further, in assay [7], the binding signal was 1.21 fold enrichment (6-mer frequency, TF over GST control).
